Test results reported in PubChem BioAssay AID743255 (National Center for Advancing Translational Sciences (NCATS), 2014).
Out of some 390,000 compounds screened, about 910 (0.23%) were called active. Another 5% or so got no clear call; they are omitted. The sample holds actives, similar compounds and a random draw of the others, so the mix is not that of the screen. The call rests on the fitted dose curve; in most records, active means well fitted inhibition curve with a large enough effect; inconclusive means small, poorly fitted or top-dose-only effect; inactive means no such curve, though single readings can be large or run the other way.

Target: Ubiquitin carboxyl-terminal hydrolase 1 (Homo sapiens) (UniProt O94782)
Sequence (O94782 whole entry, looked up): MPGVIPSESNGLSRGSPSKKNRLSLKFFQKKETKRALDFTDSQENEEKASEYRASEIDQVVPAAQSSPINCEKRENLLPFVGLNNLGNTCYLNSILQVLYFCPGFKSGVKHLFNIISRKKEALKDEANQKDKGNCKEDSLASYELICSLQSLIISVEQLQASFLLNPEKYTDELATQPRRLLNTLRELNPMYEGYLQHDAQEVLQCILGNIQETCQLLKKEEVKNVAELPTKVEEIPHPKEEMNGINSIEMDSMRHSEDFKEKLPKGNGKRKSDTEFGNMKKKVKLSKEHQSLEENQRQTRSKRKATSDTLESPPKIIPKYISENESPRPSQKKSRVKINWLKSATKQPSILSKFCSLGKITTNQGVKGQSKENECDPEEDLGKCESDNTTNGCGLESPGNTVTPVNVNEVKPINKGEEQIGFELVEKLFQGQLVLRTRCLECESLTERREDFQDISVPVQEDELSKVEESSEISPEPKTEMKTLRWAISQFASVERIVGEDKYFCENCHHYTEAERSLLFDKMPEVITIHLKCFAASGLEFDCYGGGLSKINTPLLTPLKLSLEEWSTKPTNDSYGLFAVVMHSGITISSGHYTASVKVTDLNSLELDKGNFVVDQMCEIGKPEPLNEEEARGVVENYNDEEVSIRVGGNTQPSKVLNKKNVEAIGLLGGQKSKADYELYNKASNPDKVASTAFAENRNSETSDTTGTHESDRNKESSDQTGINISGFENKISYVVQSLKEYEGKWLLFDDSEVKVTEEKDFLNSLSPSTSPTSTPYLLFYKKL
Assay: Inhibitors of USP1/UAF1: Primary Screen; further: nearly all actives have a fitted effect of over 60% in size
Conditions: recombinant USP1/UAF1, Ub-Rhodamine cleavage fluorescence; series mostly up to 57.1 µM; activity change, negative = inhibition: at the top concentration
Summary of the method: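 1 nM enzyme complex + cpd, 15 min RT; start with Ub-Rho 150nM final; kinetic fluorescence ex 480/em 540, 6 reads q60 s. Buffer 50mM HEPES pH 7.8, 0.5mM EDTA, 0.1 mg/ml BSA, 1mM TCEP, 0.01% Tween-20.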
On the % scale 0 is the no-effect control and ±100 the full control effect; potency means the concentration at half of the fitted maximal effect.

Potency, active:
C[n+]1ccc(/C=C/c2c[nH]c3ccccc23)cc1 28.2 µM
CN1C(=O)c2cccc3c(N)ccc(c23)C1=O 4.47 µM
CC(=O)N1C(=O)/C(=C2\SC(=S)N(NC(=O)c3ccc(O)cc3)C2=O)c2ccccc21 3.98 µM
CCN(CCCNC(=O)c1cc2c(=O)n(CC)c3ccccc3c2s1)Cc1ccccc1 28.2 µM
COc1cc(/C=C2/C(=O)NN(c3cccc(Cl)c3)C2=O)cc(Br)c1O 28.2 µM
CCOC(=O)CC1C(=O)NCCN1c1nc2c(C)cccn2c(=O)c1/C=C1\SC(=S)N(C(C)CC)C1=O (stereo not given) 8.91 µM
Cc1cc(C)c(/C=C2\C(=O)Nc3ccccc32)[nH]1 25.1 µM
CCCCCCc1cc2cc(-c3nnc(-c4ccccc4)o3)c(=O)oc2cc1O 8.91 µM
O=C1Nc2ccc([N+](=O)[O-])cc2C1=Nc1cccc(CO)c1 25.1 µM
Oc1ccc2ccc3cccc[n+]3c2c1 28.2 µM

Activity change, negative = inhibition, inactive:
COc1ccccc1-c1cc(C(F)(F)F)nc(S(=O)(=O)CCCC(=O)Nc2ccc(F)cc2F)n1 -27.7%
CCOc1ccc(CCNC(=O)Cn2nc(CC)n3c(cc4sc(CC)cc43)c2=O)cc1OCC -31.2%
Cc1c(-c2nsc(NC(=O)c3cccc(Cl)c3)n2)nnn1-c1ccccc1C(F)(F)F -1.05%
O=C(CN1CCN(Cc2ccc(Cl)cc2)C1=O)NCc1ccc(F)cc1 -1.87%
Cc1cccc(-c2nc(SCC(=O)Nc3cc(C)on3)c3c(=O)n(C)c(=O)n(C)c3n2)c1 -20.7%
O=S(=O)(c1ccccc1)c1nc(-c2ccc(Cl)cc2Cl)oc1N1CCCCC1 -5.27%
Cn1c(COc2ccccc2C(C)(C)C)nc2ccccc21 3.12%
O=C(Cn1cnc2c(oc3ccccc32)c1=O)Nc1ccc(OC(F)(F)F)cc1 -19.8%
COc1ccc(NC(=O)C2CCN(c3ccc(Sc4ccc(C)cc4)nn3)CC2)c(OC)c1 -27.1%
CCOc1ccc(CCNC(=O)c2c(C)oc3ncn(C)c(=O)c23)cc1 -10.1%
COc1ccc(Cn2ccn(CC(=O)Nc3cc(C)ccc3C)c(=O)c2=O)cc1 4.85%
CCc1cccc(NC(=O)CN(c2ccc(C)c(C)c2)S(=O)(=O)c2ccsc2C(=O)OC)c1 -10.4%
CCc1ccc(CNC(=O)c2cc3c(=O)n(CC)c4ccccc4c3s2)cc1 -21.7%
CC(NC(=O)c1cc(Sc2ccc(F)cc2F)nc2ccccc12)c1ccccc1 (stereo not given) -9.65%
COc1ccc(NC(=O)CCCN2C(=O)CCn3nc(-c4cn(C)c5ccccc45)cc32)cc1OC -13.8%
CSc1nn(Cc2cccc(C)c2)c(N)c1S(=O)(=O)c1ccccc1 -28.8%
CCCCNC(=O)c1cc(-c2ccc(Cl)c(Cl)c2)on1 -14%
CC(C)(C)OC(=O)N1CCC(c2c(C(=O)NCCc3ccsc3)cnn2-c2ccc(F)cc2F)CC1 -26.8%
CCOC(=O)N1CCc2c(sc3c2C(=O)NC(c2ccccc2F)N3)C1 (stereo not given) -21.4%
CCc1ccc(NC(=O)c2cc(S(=O)(=O)N3CCCC(C)C3)cn2C)cc1 (stereo not given) -21.5%
COc1ccc(NC(=O)CSc2nc3ccccc3[nH]2)cc1 -19.5%
CCOC(=O)c1c(S(=O)(=O)N2CCCC(C(=O)NCc3ccc(F)cc3)C2)c(C)n(CC)c1C (stereo not given) -24.5%
NS(=O)(=O)c1ccc2nc(NC(=O)COc3ccccc3)sc2c1 4.94%
COc1cccc(CNC(=O)CCC(=O)N2CC3CCCN3c3ccccc32)c1 (stereo not given) 4.94%
Cc1ccc2cccc(NC(=O)c3ccc(OC(C)C)cc3)c2n1 -22.6%
CCCN(CCC)C(=O)Cn1c(=O)n(-c2ccc(Cl)cc2)c(=O)c2c3c(sc21)CCCCC3 -14.7%
O=C1OC(NC(=O)c2ccccc2)C(N2CCOCC2)=C1Cl (stereo not given) -15.5%
N#Cc1ccc(C2=CC(=O)C[C@H](c3ccc(Cl)cc3)C2)cc1 -5.63%
CCc1ccccc1OCCSc1nc(-c2cccs2)nc2cc(=O)[nH]n12 -13.4%
CCOC(=O)c1cnc2c(C)cc(C)cc2c1Nc1ccc(N2CCOCC2)cc1 -5.54%
Cc1ccc(Cn2c(CNC(=O)Cc3cccc(C)c3)nc3cccnc32)cc1 -24%
COc1ccc(OC)c(-c2noc(N3CCN(c4cc(Cl)ccc4C)CC3)n2)c1 -14.9%
COc1ccc(CCNC(=O)c2cc(=O)c3c(C)cc(C)cc3o2)cc1OC -23.3%
O=C(CC1N=C2c3ccccc3N=C(SCc3cccc(Cl)c3)N2C1=O)NCc1ccc2c(c1)OCO2 (stereo not given) -5.07%
CC(=O)Nc1cc(C(=O)NCc2ccc(F)cc2Cl)ccc1Sc1ccc(Cl)cc1 -26.4%
CCN(CCCNC(=O)c1ccc(Sc2ccc(C)cc2)c(NC(C)=O)c1)c1cccc(C)c1 -9.52%
O=C(CSc1oc(-c2ccc(F)cc2)nc1S(=O)(=O)c1ccc(Br)cc1)NC1CCCCC1 -4.45%
CCc1ccc(CNC(=O)C2CCN(c3nn4cc(-c5ccc(F)cc5)nc4s3)CC2)cc1 -6.33%
CCC(=O)Nc1c(C(=O)N2CCN(c3ccc(F)cc3)CC2)oc2ccccc12 -18.1%
CCOC(=O)c1cccc(NC(=O)C(Cc2ccccc2)NS(=O)(=O)c2cccc3nsnc23)c1 (stereo not given) -8.9%
Cc1nc(SCCOc2ccc(Cl)cc2)[nH]c(=O)c1Cc1ccccc1 -21.7%
CCc1ccccc1NC(=O)c1ccc(F)c(S(=O)(=O)NC2CCCCCC2)c1 -12.3%
O=S(=O)(NCC(c1ccco1)N1CCOCC1)c1cc(F)ccc1F (stereo not given) -10%
CCOc1ccc(CNC(=O)C2CCN(c3nnc(-n4cccc4CNc4ccc(C)cc4)s3)CC2)cc1OC 8.02%
COc1cccc(C(=O)NCc2ccc3c(c2)CCN3C(=O)c2ccncc2)c1 -9.61%
CCCC(=O)Nc1cc(C(=O)NCc2ccc(OC)cc2)ccc1S(=O)(=O)c1ccc(Cl)cc1 -8.93%
CCOC(=O)c1ccc(NC2=CC(c3ccc(OCC)cc3)N(c3ccc(C(=O)OCC)cc3)C2=O)cc1 (stereo not given) -18.2%
CCc1nn(CC(=O)N2CCN(c3cccc(C(F)(F)F)c3)CC2)c(=O)c2cc3occc3n12 -7.28%
O=C(NCc1ccccc1)c1cc(-c2cccc(Cl)c2)on1 -5.34%
CCOC(=O)c1c(C)n(S(=O)(=O)c2ccc(C)cc2C)c2ccc(NS(=O)(=O)c3ccc(C)cc3C)cc12 -24.5%
COC(=O)CN1C(=O)CSc2ccc(S(=O)(=O)Nc3cc(C)ccc3C)cc21 -7.07%
Cc1ccc2onc(CC(=O)N3CCN(c4ccc(Cl)cc4)CC3)c2c1 -10.2%
Cc1ccc(CNC(=O)CSc2c3c(nc4cc(Cl)ccc24)CCCC3)cc1 -18.4%
Cc1ccc(-c2nnc(Nc3ccc(OCC(N)=O)cc3)c3ccccc23)cc1S(=O)(=O)NCC1CCCO1 (stereo not given) -23.5%
Cc1ccc(S(=O)(=O)/N=S(\C)C(C)C)cc1 (stereo not given) -16.3%
CCN(C(=O)Cn1cnc2sc(C)c(S(=O)(=O)N3CCN(c4ncccn4)CC3)c2c1=O)c1ccccc1F -30%
CC(C)NC(=O)c1nn(-c2ccccc2F)nc1CO 10.8%
CCC(=O)N1CCc2cc(Br)cc(S(=O)(=O)Nc3ccc(C)cc3C)c21 -10.7%
COc1ccc(NC(=O)c2cc3cc(C)ccc3n2C)cc1 -6.32%
O=C(CCC(=O)N1CC2CCCN2c2ccccc21)NCc1ccccc1Cl (stereo not given) -12.9%
Clc1ccc(CSc2nncn3c2cc2occc23)cc1 -10.6%
NC(=O)c1ccc(N2CCOCC2)nc1 -9.85%
COc1cccc2c1cc1c(=O)n(CC(=O)N3CCN(c4cccc(Cl)c4)CC3)nc(C)n12 6.97%
CCOc1ccc(OCC)c(NC(=O)c2cc(C)nc3c2c(C)nn3-c2cccc(Cl)c2C)c1 -1.64%
COc1cccc(NC(=O)Cn2c(=O)cc(C)c3c(C)nn(-c4cccc(F)c4)c32)c1 0.827%
Cc1cc(C)nc(NS(=O)(=O)c2ccc(NC(=O)c3cc(=O)c4ccc(C)c(C)c4o3)cc2)n1 -20.7%
COc1cc(OC)c(NC(=O)c2c3c(nn2C)-c2ccccc2SC3)cc1Cl -25.8%
CCC(=O)Nc1ccc(C)cc1-c1nc2ccccc2n(Cc2ccccc2)c1=O -10.8%
O=C(CC(c1cccs1)N1Cc2ccccc2C1=O)Nc1ccc(F)c(F)c1 (stereo not given) -15.1%
COc1cc(C(=O)N2CCN(c3ccc(Nc4ccc(C)cc4)nn3)CC2)cc(OC)c1OC -11.5%
